This passage reports growth inhibition, inhibition and outcome results from PubChem BioAssay.

Assay [1] is described as follows: antimalarial activity against Dd2 strain (AID 2302;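 active means growth inhibition above 50% at the single 2 µM test dose, taken to imply half-maximal potency below 2 µM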;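 further: 0% = DMSO untreated growth and 100% = chloroquine plus artemisinin killed control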). The note with it: P. falciparum Dd2 in RBCs, LDH growth readout, 72 h; at 2 µM; stronger effect = higher value.
A short description of assay [2]: HepG2 cytotoxicity, primary screen, cytotoxicity control for P. falciparum antimalarial project, cell-based, ATP luminescence (AID 2303;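 active means inhibition above 50%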;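 further: 0% = DMSO wells and 100% = digitonin-killed cells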). The note with it: HepG2 viability, 24-48 h, at 10 µM, stronger effect = higher value.
Assay [3] deals with L-lactate dehydrogenase (Plasmodium falciparum (isolate CDC / Honduras)) (UniProt Q27743). Kind of assay: PfLDH activity inhibition – cell lysate, 3D7 strain, counter-screen for P. falciparum growth inhibition project (AID 2304).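 Further: 0% = vehicle and 100% = reference inhibitor.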 The note with it: P. falciparum 3D7 crude extract, LDH APAD/NBT absorbance; at 2 µM; stronger effect = higher value.
Chain of L-lactate dehydrogenase (Plasmodium falciparum (isolate CDC / Honduras)) (Q27743 whole entry, looked up): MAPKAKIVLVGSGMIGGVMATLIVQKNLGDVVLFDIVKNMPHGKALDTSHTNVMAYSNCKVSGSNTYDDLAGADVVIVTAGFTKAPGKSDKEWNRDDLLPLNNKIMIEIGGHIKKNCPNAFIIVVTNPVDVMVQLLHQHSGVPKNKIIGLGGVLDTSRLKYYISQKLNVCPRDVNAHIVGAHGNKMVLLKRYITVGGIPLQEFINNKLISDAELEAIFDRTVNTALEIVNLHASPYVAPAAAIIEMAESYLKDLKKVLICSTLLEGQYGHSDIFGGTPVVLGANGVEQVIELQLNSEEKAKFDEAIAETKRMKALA
Assay [4] is described as follows: inhibition of 3D7 malaria parasite growth – strain 3D7 (AID 2306).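 Further: 0% = DMSO wells and 100% = chloroquine plus artemisinin control wells.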 The note with it: P. falciparum 3D7 erythrocytic growth, LDH absorbance, 72 h; at 2 µM; stronger effect = higher value.
The target in assay [5] is Calcium-dependent protein kinase 1 (Plasmodium falciparum (isolate 3D7)) (UniProt P62344). Kind of assay: PfCDPK1 kinase inhibitors, biochemical, TCAMS library (AID 1159585; cut-off not given, nearly all actives have IC50 up to about 0.98 µM;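 further: inhibitors leave more ATP so luminescence rises with inhibition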). The note with it: recombinant PfCDPK1, Kinase-Glo ATP depletion luminescence.
Chain of Calcium-dependent protein kinase 1 (Plasmodium falciparum (isolate 3D7)) (P62344 whole entry, looked up): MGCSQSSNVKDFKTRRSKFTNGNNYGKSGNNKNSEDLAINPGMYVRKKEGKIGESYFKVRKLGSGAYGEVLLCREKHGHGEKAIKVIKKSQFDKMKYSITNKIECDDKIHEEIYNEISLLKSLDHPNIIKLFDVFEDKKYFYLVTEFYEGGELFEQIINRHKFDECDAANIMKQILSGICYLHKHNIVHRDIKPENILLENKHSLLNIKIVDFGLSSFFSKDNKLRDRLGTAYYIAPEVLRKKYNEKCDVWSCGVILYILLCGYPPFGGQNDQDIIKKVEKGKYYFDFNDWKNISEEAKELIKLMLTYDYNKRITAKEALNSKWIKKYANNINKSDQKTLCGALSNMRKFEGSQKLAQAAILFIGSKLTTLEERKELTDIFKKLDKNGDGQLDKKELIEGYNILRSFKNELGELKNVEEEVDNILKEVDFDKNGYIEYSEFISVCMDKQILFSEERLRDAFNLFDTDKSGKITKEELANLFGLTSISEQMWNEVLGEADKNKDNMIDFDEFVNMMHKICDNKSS
For assay [6], the target named is Plasmodium falciparum protein kinase 6 (PK6, PF3D7_1337100) (UniProt Q8IDW1). Kind of assay: PfPK6 kinase inhibitors, biochemical, TCAMS library (AID 1159586). The note with it: recombinant PfPK6, Kinase-Glo ATP depletion luminescence.
Chain of Plasmodium falciparum protein kinase 6 (PK6, PF3D7_1337100) (Q8IDW1 1-305): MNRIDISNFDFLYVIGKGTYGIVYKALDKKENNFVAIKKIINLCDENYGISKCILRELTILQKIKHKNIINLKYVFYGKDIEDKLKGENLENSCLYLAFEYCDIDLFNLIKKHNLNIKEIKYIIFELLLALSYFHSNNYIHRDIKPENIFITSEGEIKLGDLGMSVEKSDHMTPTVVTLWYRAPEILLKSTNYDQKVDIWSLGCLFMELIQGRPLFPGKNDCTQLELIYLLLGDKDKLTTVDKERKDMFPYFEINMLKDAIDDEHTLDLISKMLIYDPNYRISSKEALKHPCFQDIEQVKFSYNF
Assay [7] concerns the target Protein kinase 7 (PK7), Plasmodium falciparum 3D7 (PF3D7_0213400) (UniProt Q7YTF7). Put plainly: inhibition of Plasmodium PK7 catalytic activity – biochemical, TCAMS antimalarial set, Kinase-Glo luminescence (AID 1159587). The note with it: recombinant PfPK7, Kinase-Glo ATP depletion luminescence.
Assay [8] deals with Calcium-dependent protein kinase 4 (Plasmodium falciparum (isolate 3D7)) (UniProt Q8IBS5). Put plainly: PfCDPK4 kinase inhibitors, biochemical, TCAMS library (AID 1159588; cut-off not given, nearly all actives have IC50 up to about 0.91 µM). The note with it: recombinant PfCDPK4, Kinase-Glo ATP depletion luminescence.
Chain of Calcium-dependent protein kinase 4 (Plasmodium falciparum (isolate 3D7)) (Q8IBS5 whole entry, looked up): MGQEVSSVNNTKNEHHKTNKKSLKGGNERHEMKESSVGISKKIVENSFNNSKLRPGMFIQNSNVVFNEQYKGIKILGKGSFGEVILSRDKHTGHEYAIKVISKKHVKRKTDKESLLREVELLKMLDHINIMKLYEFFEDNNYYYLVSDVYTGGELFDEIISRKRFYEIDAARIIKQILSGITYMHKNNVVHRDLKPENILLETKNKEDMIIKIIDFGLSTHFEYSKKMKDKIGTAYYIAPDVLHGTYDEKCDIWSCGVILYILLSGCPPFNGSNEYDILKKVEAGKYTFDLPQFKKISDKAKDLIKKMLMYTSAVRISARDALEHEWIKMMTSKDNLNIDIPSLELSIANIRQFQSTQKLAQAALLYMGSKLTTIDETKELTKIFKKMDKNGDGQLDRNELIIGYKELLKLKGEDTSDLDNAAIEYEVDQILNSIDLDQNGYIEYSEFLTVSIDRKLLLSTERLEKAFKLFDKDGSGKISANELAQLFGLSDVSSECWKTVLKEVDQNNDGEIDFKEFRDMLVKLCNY

Molecules are shown by their SMILES. A number with no mark means an inactive call. For some of these results: Measured potencies and affinities stand elsewhere. The source made the active and inactive calls. Unless noted, how the calls were made is not given here.

Chain of Protein kinase 7 (PK7), Plasmodium falciparum 3D7 (PF3D7_0213400) (Q7YTF7 1-343): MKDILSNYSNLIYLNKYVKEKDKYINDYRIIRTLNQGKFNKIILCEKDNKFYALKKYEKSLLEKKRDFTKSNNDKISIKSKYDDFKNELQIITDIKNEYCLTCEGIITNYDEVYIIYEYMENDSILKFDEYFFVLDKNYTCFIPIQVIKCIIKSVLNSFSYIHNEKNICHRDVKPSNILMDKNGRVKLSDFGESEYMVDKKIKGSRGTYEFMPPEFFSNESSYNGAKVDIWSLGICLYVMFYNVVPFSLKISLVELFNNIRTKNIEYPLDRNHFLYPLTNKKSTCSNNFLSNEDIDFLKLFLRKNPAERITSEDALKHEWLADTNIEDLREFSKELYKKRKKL

On to `Cc1cc2nc(-c3ccc(OCC(=O)NCc4cccc(C(F)(F)F)c4)cc3)[nH]c2cc1C`, for which the growth inhibition in assay [1] is 1%; in assay [4], 94% (active). Also, the inhibition in assay [2] was 4%; in assay [3], -4%. The result in assay [5], in assay [6], in assay [7] and in assay [8] was inactive.

For the compound `Cc1cc(NC2CCCC2)nc(Nc2ccccc2F)n1`, the growth inhibition in assay [1] is 53% (active); in assay [4], 97% (active). The inhibition is 24% in assay [2] and -2% in assay [3]. Besides, the outcome in assay [5], in assay [6], in assay [7] and in assay [8] was inactive.

With `CC1CCCN(C(=O)C(C)Nc2cc(Cl)ccc2N2CCOCC2)C1` (stereo not given), the figures for the growth inhibition in assay [1] and in assay [4] were 96% (active) and 101% (active), respectively. The inhibition in assay [2] is -1%; in assay [3], -5%. The outcome in assay [5], in assay [6], in assay [7] and in assay [8] was inactive.

`CCOC(=O)c1ccc(NC(=O)N[C@@H](Cc2ccccc2)C(=O)NC2CCN(Cc3ccc(O)cc3)C2)cc1` (stereo not given in full): the growth inhibition in assay [1] was 2%; in assay [4], 95% (active). Besides, the inhibition in assay [2] is 7%; in assay [3], -6%. For the same compound, the result in assay [5], in assay [6], in assay [7] and in assay [8] was inactive.

In the case of `Cc1ccnc(NC(c2ccc(Cl)c([N+](=O)[O-])c2)c2ccc3cccnc3c2O)c1` (stereo not given), the growth inhibition was 57% (active) in assay [1] and 89% (active) in assay [4]. The figures for the inhibition in assay [2] and in assay [3] were 47% and 6%, respectively. Moreover, the result in assay [5], in assay [6], in assay [7] and in assay [8] was inactive.

Consider `CC(NC(=O)c1ccc(O)c(-c2ccc(Cl)c(Cl)c2)c1)C(=O)NC1CCCCC1` (stereo not given), for which the growth inhibition is 82% (active) in assay [1] and 96% (active) in assay [4]. The inhibition was -5% in assay [2] and -2% in assay [3]. Moreover, the outcome in assay [5], in assay [6], in assay [7] and in assay [8] was inactive.

In the case of `O=c1cc(NCCCNC2CCCc3c2cc(Cl)c(Cl)c3Cl)[nH]c2ccccc12` (stereo not given), the growth inhibition in assay [1] is 64% (active); in assay [4], 100% (active). The inhibition in assay [2] was 6%; in assay [3], -10%. For the same compound, the outcome in assay [5], in assay [6], in assay [7] and in assay [8] was inactive.

Turning to `COc1ccc(CN2CCC(CNCCc3c(Cl)cccc3Cl)CC2)cc1`, the growth inhibition in assay [1] is 69% (active); in assay [4], 98% (active). The values for the inhibition in assay [2] and in assay [3] were 45% and -11%, respectively. Also, the outcome in assay [5], in assay [6], in assay [7] and in assay [8] was inactive.

Take `C=C(C)Cn1cc(C2CCN(CCN3CCC(CNC(=O)c4ccc(-c5ccc(C#N)cc5)cc4)CC3)CC2)c2ccccc21`: the values for the growth inhibition in assay [1] and in assay [4] were 94% (active) and 99% (active), respectively. The inhibition in assay [2] was 64% (active); in assay [3], -3%. Moreover, the result in assay [5], in assay [6], in assay [7] and in assay [8] was inactive.

Take `O=C(NC1c2ccccc2Oc2ccccc21)c1ccccc1O`: the growth inhibition in assay [1] was -3%; in assay [4] it was 95% (active). Further, the inhibition in assay [2] is -3%; in assay [3] it was -1%. The outcome in assay [5], in assay [6], in assay [7] and in assay [8] was inactive.

On to `FC(F)(F)c1ccc2nc(-c3ccc(-c4cccc(CNCc5ccccc5)c4)s3)[nH]c2c1`, for which the growth inhibition in assay [1] is 83% (active); in assay [4] it was 102% (active). For the same compound, the inhibition was 15% in assay [2] and -5% in assay [3]. For the same compound, the outcome in assay [5], in assay [6], in assay [7] and in assay [8] was inactive.

As for `C[C@H](NC(=O)c1c(CN2CCC(NC(=O)CC(C)(C)C)CC2)c(-c2cccs2)nc2ccccc12)C1CCCCC1`, the growth inhibition in assay [1] was 70% (active); in assay [4], 91% (active). Besides, the inhibition in assay [2] and in assay [3] was -3% throughout. Further, the result in assay [5], in assay [6], in assay [7] and in assay [8] was inactive.

With `CS(=O)(=O)c1ccc(-n2nc(C(F)(F)F)cc2-c2ccc(/C=N/OCC(=O)O)o2)cc1`, the growth inhibition in assay [1] is 0%; in assay [4] it was 87% (active). The inhibition in assay [2] is -15%; in assay [3], -7%. The outcome in assay [5], in assay [6], in assay [7] and in assay [8] was inactive.

`O=C(NCc1ccc(Cl)c(Cl)c1)c1ccc(C2CCCN(Cc3ccc4nc[nH]c4c3)C2)cc1` (stereo not given): the growth inhibition in assay [1] is 83% (active); in assay [4], 100% (active). In addition, the values for the inhibition in assay [2] and in assay [3] were 9% and 3%, respectively. Further, the outcome in assay [5], in assay [6], in assay [7] and in assay [8] was inactive.

`CCCCN1CCCC[C@H]1[C@@H](O)c1ccnc2ccc(OCC)cc12`: the figures for the growth inhibition in assay [1] and in assay [4] were 88% (active) and 100% (active), respectively. Further, the inhibition in assay [2] was 6%; in assay [3], -2%. Moreover, the result in assay [5], in assay [6], in assay [7] and in assay [8] was inactive.

As to `Cc1cccc2[nH]c(-c3ccc(-c4cccc(CN5CCC(C(N)=O)CC5)c4)cc3)nc12`, the growth inhibition in assay [1] was 16%; in assay [4], 87% (active). Also, the inhibition in assay [2] was 9%; in assay [3], 6%. The outcome in assay [5], in assay [6], in assay [7] and in assay [8] was inactive.

With `O=S(=O)(Nc1cccc(CCN2CCC(N3CCCCC3)CC2)c1)c1cccc2cccnc12`, the growth inhibition was 17% in assay [1] and 98% (active) in assay [4]. Besides, the values for the inhibition in assay [2] and in assay [3] were 0% and 1%, respectively. Further, the result in assay [5], in assay [6], in assay [7] and in assay [8] was inactive.

On to `Cn1nc(C(F)(F)F)c(-c2ccc(F)cc2)c1NC(=O)Nc1ccccc1`, for which the growth inhibition was 99% (active) in assay [1] and 101% (active) in assay [4]. The values for the inhibition in assay [2] and in assay [3] were 3% and 6%, respectively. Also, the outcome in assay [5], in assay [6], in assay [7] and in assay [8] was inactive.

As to `Cc1cccc2[nH]c(-c3cccc(-c4cccc(NC(=O)c5ccc(C(N)=O)cc5)c4)c3)nc12`, the growth inhibition in assay [1] is 34%; in assay [4], 101% (active). Also, the inhibition in assay [2] is 25%; in assay [3], 0%. Also, the result in assay [5], in assay [6], in assay [7] and in assay [8] was inactive.

`CN1CCc2cc(NS(=O)(=O)c3ccc(-c4ccc(Cl)cc4)cc3)c(OCCCN3CCCCC3)cc2CC1`: the growth inhibition is 100% (active) in assay [1] and 101% (active) in assay [4]. The inhibition in assay [2] is 91% (active); in assay [3], 0%. Further, the outcome in assay [5], in assay [6], in assay [7] and in assay [8] was inactive.
